Prx2 Sm inh = Schistosoma Mansoni Peroxiredoxins (Prx2) | Schistosoma mansoni peroxiredoxin 2 (Prx2) | S. mansoni Prx2 activity coupled to TGR/GSH (TGR is thioredoxin glutathione reductase), NADPH fluorescence loss, qHTS | Potency, µM | hit rate 0.07% among 65,000
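Purified S. mansoni TGR and Prx2 in pH 7.4 phosphate buffer with EDTA and Tween-20 were preincubated with compounds for 15 min. Further NADPH/GSH was added, then a 2.5 mM H2O2 aliquot initiated turnover, followed kinetically by NADPH fluorescence.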
AmpC nodet inh = Promiscuous and Specific Inhibitors of AmpC Beta-Lactamase (assay without detergent); P00811; AmpC nitrocefin hydrolysis, absorbance 480 nm, no detergent; Potency, µM (top dose mostly 28.7 µM), without a hit: at the highest dose activity change, negative = inhibition; hit rate 1.8% among 71,000; note: % of control where 0% means no effect
Target sequence (P00811 whole entry, looked up): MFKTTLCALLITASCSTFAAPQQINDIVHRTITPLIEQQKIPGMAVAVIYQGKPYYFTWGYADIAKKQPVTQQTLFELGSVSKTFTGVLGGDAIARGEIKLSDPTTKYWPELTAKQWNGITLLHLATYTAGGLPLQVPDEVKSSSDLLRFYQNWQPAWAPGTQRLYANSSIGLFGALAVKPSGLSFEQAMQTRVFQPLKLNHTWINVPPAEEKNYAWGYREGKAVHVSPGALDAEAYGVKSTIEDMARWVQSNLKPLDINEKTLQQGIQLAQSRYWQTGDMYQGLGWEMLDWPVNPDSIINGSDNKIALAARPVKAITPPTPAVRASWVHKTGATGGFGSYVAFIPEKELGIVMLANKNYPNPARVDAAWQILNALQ
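AmpC, 20 mM phosphate pH 7.0; 15 min cpd preinc, RT; start with nitrocefin (800 uM stock); A480 kinetic read, 20 s intervals, 4 min. No-enzyme wells = negative control.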
Anthrax LT inh = qHTS Assay for Anthrax Lethal Toxin Internalization; Cells, anthrax lethal toxin internalization, FRET ratio (460/530); Potency, µM (series often up to 40 µM), inactives show at the top dose activity change, negative = inhibition, most hits filed as inhibitors; hit rate 0.67% among 70,000; note: % is set by controls: 0 for no effect and ±100 for the full control effect; nearly all actives have a fitted effect of over 50% in size
AmpC inh det = Promiscuous and Specific Inhibitors of AmpC Beta-Lactamase (assay with detergent); purified AmpC, nitrocefin hydrolysis with detergent; hit rate 0.09% among 71,000; Potency, µM (titrated, usually from 28.7 µM), for inactives: at the top dose activity change, negative = inhibition; active = well fitted curve in the direction sought with a large enough effect; inconclusive = small, poorly fitted or top-dose-only effect; note: % is set by controls: 0 for no effect and ±100 for the full control effect
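E. coli AmpC (5.3 nM) in 20 mM phosphate pH 7.0 with 0.01% Triton X-100, preincubated 15 min RT with compound; nitrocefin (2 uL of 800 uM stock) hydrolysis followed by 480 nm absorbance every 20 s over 4 min.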
* hit, by the source's call; ? = inconclusive; . = no result shown; ! = not confirmed by another sample; [ ] = another dose, or the depositor's remark. Hits are enriched below; roughly 2.4% of the tested compounds scored in any of these assays. Unless noted, calls come from the whole dose curve. Potency is the fitted concentration of half-maximal effect.

SMILES	Prx2 Sm inh	AmpC nodet inh	Anthrax LT inh	AmpC inh det
N#Cc1c(NC(=O)Cn2c(=O)oc3ccccc32)oc(-c2ccccc2)c1-c1ccccc1	>57	13µM*	10µM*	1%
CN(C)c1ncc2nc(-c3ccc(F)cc3)c(=O)n(CCC#N)c2n1	>57	2%	-6%	0%
CCc1nc2ccccc2c(C(=O)OCC(=O)Nc2ccc(S(=O)(=O)N3CCOCC3)cc2)c1C	>57	52%	13µM*	-3%
COc1ccc(-c2nc(CS(=O)CC(=O)NCC3CCCO3)c(C)o2)cc1 (configuration not stated)	>57	4µM*[single pt active]	9%	12%
Cc1ccc2cc(C#N)c(SCC(=O)NCc3ccco3)nc2c1	>57	-24%	-17%	7%
CC(=O)O[C@@H]1C(=O)[C@@]2(C)[C@H](O)C[C@H]3OC[C@]3(OC(C)=O)[C@@H]2[C@H](OC(=O)c2ccccc2)[C@@]2(O)C[C@H](OC(=O)[C@@H](O)[C@@H](NC(=O)c3ccccc3)c3ccccc3)C(C)=C1C2(C)C (stereo in doubt)	>57	123%[12.8 µM]	?	0%[12.8 µM]
COc1cccc(C2CC(c3ccc(C)cc3)Nc3nc(N)nn32)c1 (configuration not stated)	>57	4µM*[single pt active]	-1%	7%
O=C(Nc1ccc(CN2CCOCC2)cc1)c1ccc(-c2ccc(Br)cc2)o1	>57	120%	13µM*	-6%
O=C(c1ccc(CS(=O)(=O)c2ccc(Br)cc2)o1)N1CCN(C2CCCCC2)CC1	>57	-2%	-3%	6%
COc1cccc(Cn2c(=O)c(C)nc3cnc(N4CCOCC4)nc32)c1	>57	5%	6%	2%
COc1ccc(C)cc1NC(=O)c1nnn(Cc2cc(C)ccc2C)c1N	.	4µM*[single pt active]	-8%	11%
CC12CC3OS(=O)OC3CC3C4C(C(OCc5ccccc5)C31)C42 (configuration not stated)	.	.	-10%[8 µM]	.
O=C=Nc1ccc(Cc2ccc(N=C=O)cc2)cc1 (tested in a mixture with another compound)	>57	-10%[5.75 µM]	-7%[8 µM]	-4%[5.75 µM]
Cc1ccc(C2CC(c3cccc(Cl)c3)n3nc(N)nc3N2)cc1 (configuration not stated)	>57	71%	-10%	9%
COc1ccc2[nH]cc(CCNc3ncnc4ccc(-c5cccnc5)cc34)c2c1	>57	0%	-10%	9%
COc1ccc(C2CC(c3ccc(F)cc3)Nc3nc(N)nn32)cc1 (configuration not stated)	>57	4µM*[single pt active]	?	14%
CCn1cc(C(=O)NCCCN2CC(C)CC(C)C2)c(=O)c2cc(S(=O)(=O)N(C)C)ccc21 (configuration not stated)	>57	3.2µM*[single pt active]	-19%	13%
N#CC(=C1CCCC1)c1nc(-c2ccccc2O)cs1	>57	6.3µM*	-20%	2%
CCOc1ccc(-c2n[nH]c(C)c2Oc2ccccc2OC)c(O)c1	>57	-7%	-31%	-4%
CCCNC(=O)OC[C@@H]1O[C@H](CCON=C(C)C)C=C[C@@H]1Oc1ccc(OC)cc1	.	.	-12%[8 µM]	.
ClC1=C(Cl)C2(Cl)C3C(Cl)C=CC3C1(Cl)C2(Cl)Cl (configuration not stated)	.	-24%	16µM*	8%
O=C(CN1C(=O)C2C3C=CC(C3)C2C1=O)Nc1ccc2nccnc2c1 (configuration not stated)	>57	4µM*[single pt active]	7%	13%
O=S(=O)(c1cccc2c(I)cccc12)N1CCCNCC1	>26	42%	3.2µM*	-3%
Cc1ccc(Cn2ccc(NC(=O)c3cc(-c4ccc5c(c4)OCO5)on3)n2)cc1	>57	10µM*	1%	-3%
COc1cc2c3cc1Oc1c(OC)c(OC)cc4c1[C@@H](Cc1ccc(O)c(c1)Oc1ccc(cc1)C[C@@H]3N(C)CC2)CN(C)C4	>57	40%[5.75 µM]	?	-2%[5.75 µM]
SMILES	Prx2 Sm inh	AmpC nodet inh	Anthrax LT inh	AmpC inh det
CCN(CC)c1ccc(NC(=O)C2CCCN(S(=O)(=O)c3cccnc3)C2)c(C)c1 (configuration not stated)	>57	4µM*[single pt active]	-13%	16%
N#CCCn1c(=O)c(CCc2ccccc2)nc2cnc(Nc3ccccc3)nc21	>57	2%	?	0%
CCOC(=O)N1CCC(NC(=O)c2cc3c(-c4ccc(Cl)cc4)nn(C)c3s2)CC1	>57	4µM*[single pt active]	-2%	11%
C[C@@]1(C(=O)O)NCCc2cc(O)c(O)cc21	>26	-15%	?	-2%
CCOc1ccc(C2CC(c3ccc(F)cc3)Nc3nc(N)nn32)cc1 (configuration not stated)	>57	36%	6%	13%
CC1=C(C(=O)Nc2ccccc2)C(c2ccco2)C(C#N)=C(SCC(=O)OC(C)C)N1 (configuration not stated)	.	16%	?	6%
CCOC(=O)c1c(NC(=O)c2noc3c2CCCC3)sc(C)c1C	>57	13%	8%	2%
O=C(Cc1ccccc1)Nc1nc2ccccc2[nH]1	>57	-17%	-7%	-5%
COc1ccc(Cn2c(C)nc3c(c2=O)c2nc4ccccc4nc2n3Cc2ccco2)cc1	>57	49%	?	13%
Nc1c(C(=O)Nc2ccc3c(c2)OCCO3)nnn1CCc1ccccc1	>57	4µM*[single pt active]	?	8%
COc1ccccc1S(=O)(=O)Cc1ccc(C(=O)N2CCN(c3ccccn3)CC2)o1	>57	4µM*[single pt active]	-13%	11%
C[N+](C)(C)/N=C\c1ccc(O)c(O)c1	>57	6%[5.75 µM]	?	-3%[5.75 µM]
N#Cc1cccc(-c2nccc(NCc3ccccc3)n2)c1	>57	19%	-8%	10%
Cc1noc(C)c1-c1nccc(N(C)C)n1	>57	15%	-11%	9%
CN(C1CCCCC1)S(=O)(=O)c1ccc2c(c1)c(=O)c(C(=O)NCCN1CCCC1)cn2C	>57	91%	10µM*	10%
CCc1cccc(NC2c3ccccc3C(=O)N2c2ccc(C)cn2)c1 (configuration not stated)	>57	43%	?	8%
O=C(Cn1cnnn1)OCC(=O)c1ccc(Cl)s1	>57	13µM*	-6%	8%
Cc1cc(NC(=O)c2noc3c2CCc2ccccc2-3)n(-c2ccccc2)n1	>57	2.5µM*[single pt active]	-11%	12%
CC(C)(C)c1cc(/C=C(\C#N)C(N)=S)cc(C(C)(C)C)c1O	>57	-1%	7.9µM*	-1%
CCOC(=O)C(C(=O)OCC)c1cc(Br)c2noc3c2c1C(=O)c1ccccc1-3	0.53*	-4%	?	3%
CC(C)C[C@H](N)c1nnc(S(=O)(=O)Cc2cccc(F)c2)o1	>57	?	?	2.5µM*
Cc1nc2cnc(Nc3ccccc3)nc2n(CCc2ccccc2)c1=O	>57	-7%	1%	1%
N#CC1=C(N)SC(N)=C(C#N)C1c1cccc(Oc2ccccc2)c1	.	7.9µM*	?	4%

Compound activity (PubChem BioAssay)
